Source: PubChem BioAssay
Rows were chosen to be rich in hits. Some 21% of all compounds tested hit in one or more screens of this group.
Shiga inhibitor = blocks Shiga toxin action in Vero cells; hit rate 9.2% among 290,000; AID 2315; inhibition, % at 38.7 µM; Vero cells, Shiga toxin protein synthesis inhibition reporter; in the data active = inhibition mostly above about 28%, no sharp cut-off; inactive = mostly below about 43%
Pf growth 96h = P. falciparum growth inhibition at 96 hours; P. falciparum luciferase reporter growth, 96 h; hit rate 6.9% among 320,000; Potency, µM (series often up to 28.7 µM), hits mostly inhibitors; AID 504834
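Compounds incubated with erythrocytes infected by luciferase-expressing P. falciparum (2% hematocrit, 0.05% parasitemia final) for 96 hours, 37 C in 5% CO2. Growth inhibition scored as decreased luciferase luminescence.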
Sm TGR block = blocks Schistosoma mansoni thioredoxin glutathione reductase; purified TGR, DTNB reduction, TNB absorbance 405 nm; hit rate 3% among 360,000; AID 485364; Potency, µM (titrated, usually from 114 µM), actives largely listed as inhibitors; Q962Y6; also: nearly all actives have a fitted effect of over 60% in size
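TGR 20 nM + NADPH 100 uM (dispensed conc.), cpd preinc 15 min RT; start with NADPH (500 uM addition) then DTNB (15 mM addition). Kinetic TNB absorbance, 405 nm filter. Four-parameter Hill fit across titration.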
Pf growth 48h = P. falciparum growth inhibition at 48 hours (one generation); P. falciparum luciferase growth in erythrocytes, 48 h; Potency, µM (series often up to 28.7 µM), hits mostly inhibitors; hit rate 5.9% among 310,000; AID 504832
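Luminescence readout; reporter = integrated firefly luciferase in P. falciparum. RBC culture at 2% hematocrit, 0.1% parasitemia final, 37 C/5% CO2; decreased signal taken as growth inhibition.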
CHX counter = counter-screen hit for Shiga toxin inhibitors, cycloheximide. hit rate 12% among 300,000. max response, %. cell reporter, cycloheximide protein synthesis inhibition counterscreen; in the data active = max response mostly above about 13%, no sharp cut-off; inactive = mostly below about 14%; also: read at 38.3 µM for the half of the compounds with a filed dose
NS1 function inh = inhibitors of influenza NS1 protein function; Potency, µM (titrated, usually from 46.1 µM); hit rate 0.4% among 270,000; AID 2326; calls by dose curve; also: actives are rising curves; nearly all actives have a fitted effect of over 50% in size
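In this qHTS, NS1 from influenza A is expressed in budding yeast, where it slows growth. Cells are switched from glucose to 2% galactose medium (pH 6.0, -URA), treated with compound, and growth recovery is read at OD600.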
Numbers stand for hits; 0 = inactive; ? = inconclusive; - = no result shown; + = active, no number. Unless noted, calls follow the shape of the dose curve; as a rule, active = well fitted curve in the direction sought with a large enough effect; inconclusive = small, poorly fitted or top-dose-only effect, or another doubt; inactive = no such curve, though single readings can be large; an effect the other way counts as inactive or inconclusive.

SMILES	Shiga inhibitor	Pf growth 96h	Sm TGR block	Pf growth 48h	CHX counter	NS1 function inh
N/C(=N\OC(=O)Nc1ccc(Cl)cc1)c1ncc(C(F)(F)F)cc1Cl	0	0	0	-	0	0
C=CCOC(=O)C(C#N)c1nc2ccccc2nc1N1CCN(c2ccccc2OCC)CC1 (centres undefined)	0	9.3µM	0	9.3µM	0	0
Cc1cccc(-c2oc3ccccc3c2-c2ccc3c(c2)OCO3)c1	0	9.3µM	0	?	0	0
O=C(C1CCC1)N1CCc2cc(S(=O)(=O)NC3CCCC3)ccc21	0	?	0	0	0	0
COc1ccc(CN2C(=O)c3ccccc3C(/C=N\OCc3ccc(C)cc3)C2=O)cc1 (centres undefined)	0	?	0	?	0	0
O=C1C=CC(=O)N1CCNc1ncc(C(F)(F)F)cc1Cl	0	0	0.398µM	0	0	0
O=C(COC(=O)c1ccccc1)Nc1cc(S(=O)(=O)N2CCCCCC2)ccc1Cl	-	0	0	?	-	-
N#CC1(C#N)COC23CCCCC2C1(C#N)C(=N)O3 (centres undefined)	0	0	56µM	0	0	0
COc1ccc(-c2cc(C(=O)NCc3cccnc3)no2)cc1	73	?	0	0	43	0
CC(C(=O)NCc1ccco1)n1cc(C(=O)c2ccco2)c2ccccc21 (centres undefined)	0	0	0	?	15	0
COc1ccc(S(=O)(=O)N2CCN(C(=O)c3cc(-c4ccccc4OC)n[nH]3)CC2)cc1	0	0	0	1.3µM	0	0
CCOC(=O)N/N=C/c1c[nH]c2ccccc12	0	0	?	0	0	-
O=C(COc1ccccc1)Nc1nc2c(s1)CCCC2	83.3	0	0	0	38.7	0
CCOC(=O)C1CCN(c2c(Nc3ccc4c(c3)OCCO4)c(=O)c2=O)CC1	88	0	0	0	60	0
COc1ccc(NC(=O)C2CCCN(S(=O)(=O)c3ccc(Cl)cc3)C2)cc1 (centres undefined)	-	-	0	-	-	-
CC(C)c1ccc(/C=N/NC(=O)c2c(Cl)cnn2C)cc1	+	0	0	0	46	0
COc1ccc(/C=C2\SC(=S)N(CCC(=O)NCCCn3ccnc3)C2=O)cc1	0	?	0	?	18	0
COCCn1c(COc2ccc(OC)cc2)nc2ccccc21	49	-	0	0	22	0
CC1CCCCC1NC(=O)/C(C#N)=C/c1ccc2c(c1)OCCO2 (centres undefined)	38.6	?	0	?	0	0
CCOc1ccc(/C=N/O)cc1	0	-	0	0	0	0
CCCCNC(=S)N1CCN(C(c2ccccc2)c2ccccc2)CC1	0	0	0	10.4µM	0	-
Nc1ccc(-c2nc3c(Cl)cc(N)cc3[nH]2)cc1	0	9.3µM	0	?	0	0
CCOC(=O)N1CCN(C(=O)c2ccc(NS(=O)(=O)c3ccc4[nH]c(=O)[nH]c4c3)cc2)CC1	-	0	0	0	-	-
O=C(Nc1nc(-c2ccc(Cl)cc2)cs1)C1CCCO1 (centres undefined)	91	0	0	0	36	-
Cc1cc(-c2csc(N)n2)c(C)n1C	0	10.4µM	?	-	0	0
SMILES	Shiga inhibitor	Pf growth 96h	Sm TGR block	Pf growth 48h	CHX counter	NS1 function inh
Cc1ccsc1CNCc1cc(Cl)ccc1O	-	2.9µM	0	1.7µM	-	-
C=CCNC(=O)NC(=O)COC(=O)c1nc2nccc(C)n2n1	0	0	0	0	0	-
CSc1ccccc1NC(=O)c1cc(-c2cccs2)on1	55.8	-	0	0	0	0
COC(=O)c1c(-c2ccc(F)cc2)csc1NC(=O)c1ccco1	94	?	0	0	61	0
CCC(=O)N1CCc2cc(OC)c(OC)cc2C1COc1ccc(F)cc1 (centres undefined)	0	0	0	0	0	0
COc1cc(OC)c(NC(=O)Nc2sc3nc4n(c(=O)c3c2C)CCC(C)CC4)cc1Cl (centres undefined)	-	-	0	-	-	-
CC1CCCN(C(=O)CSCC(=O)Nc2nc(-c3cccs3)cs2)C1 (centres undefined)	0	?	0	-	0	0
COc1ccc(C2C(=O)c3ccccc3C2=O)cc1OC	0	?	0	0	0	-
Cc1ccc(NCc2ccccc2-c2nnc(-c3ccccc3Cl)o2)c(C)c1	-	-	0	-	-	-
Cc1ccc(N(C)C(=O)c2noc3c2CCCCC3)cc1C	-	-	0	-	-	-
Cc1ccc2nc3n(c2c1)CCCN3	-	?	0	?	-	-
CSCCC(NC(=O)c1ccc([N+](=O)[O-])cc1Cl)C(=O)OCC(=O)NCCCc1ccccc1 (centres undefined)	0	0	0	0	0	0
O=C(CSc1nc2ccc([N+](=O)[O-])cc2s1)NCC1CCCO1 (centres undefined)	0	0	0	0	0	0
CCC(C)NC(=O)Cn1c(=O)n(Cc2ccc(C(=O)NCc3ccc(C)cc3)cc2)c(=O)c2ccccc21 (centres undefined)	-	-	0	-	-	-
CCOC(=O)N1CCN(S(=O)(=O)c2ccc(C(=O)N(CCN(C)C)c3nc4ccc(CC)cc4s3)cc2)CC1	0	?	0	0	23	0
COc1ccccc1-n1c2nc3ccccc3nc2c2c(=O)n(-c3cc(C)cc(C)c3)cnc21	0	?	0	13.1µM	0	?
COc1ccc(-n2c(C)cc(C(=O)CN3C(=O)C(=O)N(Cc4ccccc4)C3=O)c2C)cc1	0	0	0	?	0	-
COc1cc2[nH]c(=O)n(CCCCCC(=O)N3CCN(c4ccc(Cl)cc4)CC3)c(=O)c2cc1OC	-	-	0	-	-	-
COc1ccc(Nc2nc(N)nc(CSc3nnc(N)s3)n2)cc1	0	0	0	-	26.4	0
CC[N+]1(C)[C@@H]2CC[C@H]1CC(OC(=O)[C@H]1CCC(C(=O)OC3C[C@H]4CC[C@@H](C3)[N+]4(C)CC)(c3ccccc3)c3ccccc31)C2 (some centres undefined)	-	8.28µM	50.1µM	10.4µM	-	-
COc1ccc(/C=N/NC(=O)c2ccc3c(c2)OCCO3)cc1[N+](=O)[O-]	0	?	0	0	0	0
Cc1nc(-c2ccc(Cl)cc2)sc1C1(C)CC(c2ccc(C#N)cc2)=NO1 (centres undefined)	0	0	0	0	0	0
Brc1ccc(-c2nnc(-c3ccc4c(c3)OCO4)o2)o1	111.3	0	0	0	35.0	0
Cc1ccc2[nH]c(CSc3nnc(C)s3)cc(=O)c2c1	-	-	0	-	-	-
O=C1CC(c2ccccc2)CN1C(=O)c1cncc(Br)c1 (centres undefined)	0	0	0	0	0	0
